Data published in PubChem BioAssay (NCI).
This is part of a sample that, as a whole, favours compounds with a hit. Of some 83,000 tested, about 20% had one in any assay.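 Step 1: grow cells in 96-well plates. Step 2: add test compound at a single concentration. Step 3: incubate 48 h. Step 4: record percent growth.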 A number with no mark means an inactive call. Activity calls are given as the source filed them. The calls were made as follows: active = growth percent below 10; inactive = the rest.

These compounds were tested on IGROV1 ovarian (assay: NCI-60 one-dose screen, 48 h (100 = growth as untreated, 0 = no growth, -100 = all killed)). Details: 10 µM unless noted.
`C=C1C(=O)O[C@H]2[C@H]1CC/C(COC(=O)/C=C\C(=O)O)=C\CC[C@@]1(C)O[C@@H]21` showed a growth of 107%.
`CCCCC1CCc2cccc3c(SCC(=O)N(C)c4ccc(Cl)cc4)cc[n+]1c23` (stereo not given) gave a growth of 121%.
Compound `O=C(c1nc2ccccc2[nH]1)C1C(c2cccc([N+](=O)[O-])c2)C2CC3CCCCC3N2[C@@]12C(=O)Nc1cc(Cl)ccc12` (stereo not given in full) has a growth of 10.3%.
`O=C1/C(=C/c2ccc(O)cc2)COc2ccc(O)cc21` was tested, and the growth was 97.3%.
`O=C1/C(=C/c2ccc(O)cc2)COc2ccc(O)c(O)c21` was tested, and the growth was 8.79% (active).
`COc1cc2nc(NC3CCCC3)nc(NC3CCN(C(C)C)CC3)c2cc1OC` was tested, and the growth was 82%.
Compound `Cc1ccccc1CNC(=O)C1CN(c2ccc(Cl)cc2)N(c2ccc(Cl)cc2)C1=O` (stereo not given) has a growth of 89.7%.
`COc1cc(C2CC(c3ccc(Nc4nc(NCCO)nc(N5CCOCC5)n4)cc3)=NN2c2cc(Cl)cc(Cl)c2)cc(OC)c1OC` (stereo not given) showed a growth of 55%.
Compound `O=C(c1nc2ccccc2[nH]1)C1C(c2ccc([N+](=O)[O-])cc2)C2CC3CCCCC3N2[C@@]12C(=O)Nc1cc(Cl)ccc12` (stereo not given in full) has a growth of 24.9%.
For `O=C(Cn1cc(COc2ncnc3c2cnn3-c2ccccc2)nn1)Nc1cccc2ccccc12`, the growth was 102%.
`CN1C(=O)N(C)C2Nn3c(s/c(=C\c4ccc(Cl)cc4Cl)c3=O)=NC21` (stereo not given) was tested, and the growth was 60.5%.
`O=Cc1cc2ccccc2nc1Nc1nccs1` showed a growth of 42.6%.
For `O=C1/C(=C/c2cccc(O)c2)COc2ccc(O)cc21`, the growth was 78.1%.
In the case of `COc1cc2nc(NC3CCC3)nc(NC3CCN(C(C)C)CC3)c2cc1OC`, the growth is reported as 75.1%.
In the case of `O=C(c1nc2ccccc2[nH]1)C1[C@@H](c2cccc(O)c2)C2CC3CCCCC3N2[C@@]12C(=O)Nc1cc(Cl)ccc12` (stereo not given in full), the growth is reported as 38.8%.
`CCN1C(=O)N(c2ccccc2)C2NN=c3s/c(=C4\C(=O)N(C(C)C)c5ccccc54)c(=O)n3C21` (stereo not given) was tested, and the growth was 28.5%.
`Cc1sc2ncn(CC(=O)Nc3ccc(S(N)(=O)=O)cc3)c(=O)c2c1C` was tested, and the growth was 102%.
For `COC(=O)c1c2c(c(C)[n+]([O-])c1C)C(=O)C(NCc1ccc(F)c(F)c1)=CC2=O`, the growth was 0.321% (active).
In the case of `CNCCNc1nc2ccccc2c2c(=O)c3cccc(OC)c3sc12`, the growth is reported as 29.7%.
Work on `CNCCNc1nc2ccccc2c2c(=O)c3cccc(C)c3sc12` yielded a growth of 18.1%.
`COc1cc(/C=C2\Oc3cc(OCCCN4CCCC4)ccc3C2=O)cc(OC)c1` gave a growth of 51%.
Compound `COC(=O)[C@H](NC(=O)C1(C)CCC[C@]2(C)[C@H]3C[C@H]4C(C(C)C)=C[C@]3(CC[C@@H]12)[C@@H]1C(=O)CCC(=O)[C@@H]14)C(C)C` (stereo not given in full) has a growth of 91.9%.
Compound `COc1cc(/C=C2\CN(C)C/C(=C\c3cc(CN4CCCCC4)c(O)c(OC)c3)C2=O)cc(CN2CCCCC2)c1O` has a growth of 68.4%.
With `O=S(=O)(Nc1ncccn1)c1ccc(NC2Nc3nc4ccccc4nc3S2)cc1` (stereo not given) the growth was 96.3%.
`O=C1CCC(N2C(=O)c3cccc(NCCCCCCOc4ccc(Nc5nccc(Nc6ccccc6)n5)cc4)c3C2=O)C(=O)N1` (stereo not given) showed a growth of 72.5%.
`Cc1c(-c2csc(-n3nc(C(F)(F)F)cc3C(F)(F)F)n2)no[n+]1[O-]` showed a growth of 102%.
`O=C(NCc1ccccc1)C1CN(c2ccc(Cl)cc2)N(c2ccc(Cl)cc2)C1=O` (stereo not given) was tested, and the growth was 92.1%.
Work on `c1ccc2c(c1)oc1cc3sccc3nc12` yielded a growth of 95.8%.
Compound `CCCCC1COc2cccc3c2N1C=C/C3=C\C(=O)N(C)c1ccccc1` (stereo not given) has a growth of 56.1%.
`COc1cc(/C=C/C(=O)c2ccc(Nc3nc(NCCO)nc(N4CCOCC4)n3)cc2)cc(OC)c1OC` showed a growth of 20.6%.
Work on `Cc1cccc2c(=O)c3c(sc12)c(NCCCNCCO)nc1ccccc13` yielded a growth of 15.1%.
For `COc1cc(/C=C2\CN(C)C/C(=C\c3cc(CN4CCCC4)c(O)c(OC)c3)C2=O)cc(CN2CCCC2)c1O`, the growth was 82%.
Work on `O=C(/C=C/c1ccc(C(F)(F)F)cc1)c1ccc(Nc2nc(NCCO)nc(N3CCOCC3)n2)cc1` yielded a growth of 25.4%.
`NCCOc1ccccc1/C=C1\c2ccccc2-c2ccc([N+](=O)[O-])cc21` showed a growth of 23.8%.
`O=C(/C=C/c1ccc(F)cc1)c1ccc(Nc2nc(NCCO)nc(Nc3ccc(Cl)cc3)n2)cc1` gave a growth of 96.4%.
